For orientation: AC50 means the concentration at which the activity in the assay is half-maximal.

The values below come from PubChem BioAssay (EPA / NIEHS).

Activity calls are given as the source filed them. The calls were made as follows: active = hit-call score of the fitted dose curve at least 0.9, where 1 is the maximum; inactive = score below 0.9.

Details in all cases: mRNA level, 48 h; actives raise or lower the signal
Read-out in test [1]: Glutathione S-Transferase (GSTA2), GSTA2 (gene 2939)
The test is described as follows: LTEA_HepaRG_GSTA2: Life Technologies and Expression Analysis (LTEA) Assay for Glutathione S-Transferase (GSTA2) using HepaRG (AID 2283497). The method, boiled down:
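qRT-PCR readout of GSTA2 transcript, normalized to three housekeeping genes, fitted bidirectionally against 0.5% DMSO baseline. Differentiated HepaRG cells received compound for 48 h at 8 concentrations (top 100 uM, half-log steps).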

Read-out in test [2]: Glutamate-cysteine ligase catalytic (GCLC), GCLC (gene 2729)
Put plainly: LTEA_HepaRG_GCLC: Life Technologies and Expression Analysis (LTEA) Assay for Glutamate-cysteine ligase catalytic (GCLC) using HepaRG (AID 2283498). The method in brief: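 HepaRG, 48 h exposure, 8-pt half-log series from 100 uM, 0.5% DMSO vehicle; TaqMan qRT-PCR for GCLC mRNA, housekeeping-normalized; bidirectional curve fit vs DMSO baseline.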

Read-out in test [3]: growth arrest and DNA damage 45 (GADD45G), GADD45G (gene 10912)
The test is described as follows: LTEA_HepaRG_GADD45G: Life Technologies and Expression Analysis (LTEA) Assay for growth arrest and DNA damage 45 (GADD45G) using HepaRG (AID 2283499). The method, boiled down:
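Gain or loss of GADD45G mRNA, quantified by TaqMan qRT-PCR against three housekeeping genes, is fitted in both directions relative to 0.5% DMSO. Human HepaRG cultures receive test chemical for 48 h at up to 100 uM.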

Read-out in test [4]: Glutamate-cysteine ligase regulatory (GCLM), GCLM (gene 2730)
The test is described as follows: LTEA_HepaRG_GCLM: Life Technologies and Expression Analysis (LTEA) Assay for Glutamate-cysteine ligase regulatory (GCLM) using HepaRG (AID 2283500). The method in brief: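 HepaRG, 48 h dosing, 100 uM top, half-log x8, 0.5% DMSO vehicle. Readout: GCLM mRNA by TaqMan qRT-PCR, housekeeping-normalized (ACTB/GAPDH/POLR2A). Curves fit bidirectionally vs DMSO baseline.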

Read-out in test [5]: Heat shock 70 kDa protein 1 (HSPA1A), gene 3303
The test is described as follows: LTEA_HepaRG_HSPA1A: Life Technologies and Expression Analysis (LTEA) Assay for Heat shock 70 kDa protein 1 (HSPA1A) using HepaRG (AID 2283502). The method in brief: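 HepaRG, 48 h exposure, 8-pt half-log CRC from 100 uM in 0.5% DMSO, duplicates. Readout: TaqMan qRT-PCR of HSPA1A mRNA, housekeeping-normalized (ACTB/GAPDH/POLR2A). Bidirectional fit vs 0.5% DMSO baseline.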

Read-out in test [6]: Hypoxia-inducible factor 1-alpha (Homo sapiens) (UniProt Q16665)
Put plainly: LTEA_HepaRG_HIF1A: Life Technologies and Expression Analysis (LTEA) Assay for Hypoxia-inducible factor 1 (HIF1A) Trancription factor using HepaRG (AID 2283503). The method, boiled down:
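Gain- or loss-of-signal HIF1A mRNA changes are fitted against a DMSO baseline. HepaRG cultures receive eight concentrations, highest 100 uM, for 48 h in serum-free induction medium with 0.5% DMSO.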

Read-out in test [7]: 3-Hydroxy-3-Methylglutaryl-CoA Synthase 2 (HMGCS2), HMGCS2 (gene 3158)
The test is described as follows: LTEA_HepaRG_HMGCS2: Life Technologies and Expression Analysis (LTEA) Assay for 3-Hydroxy-3-Methylglutaryl-CoA Synthase 2 (HMGCS2) using HepaRG (AID 2283504). The method, boiled down:
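HepaRG, plated 48 h then switched to serum-free induction media; cmpd 8-pt, max 100 uM, 1/2-log, 0.5% DMSO, n=2, 48 h. HMGCS2 mRNA by Fluidigm TaqMan qRT-PCR, ACTB/GAPDH/POLR2A norm; bidirectional fit vs DMSO.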

Read-out in test [8]: HGF (gene 3082)
The test is described as follows: LTEA_HepaRG_HGF: Life Technologies and Expression Analysis (LTEA) Assay for Hepatocyte Growth Facto (HGF) using HepaRG (AID 2283505). The method, boiled down: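 Read-out is HGF transcript level by qRT-PCR, normalized to three housekeeping genes, fitted bidirectionally against 0.5% DMSO vehicle. Human HepaRG cells received test chemicals for 48 h at up to 100 uM.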

Read-out in test [9]: Insulin Like Growth Factor 1 (IGF1), IGF1 (gene 3479)
Put plainly: LTEA_HepaRG_IGF1: Life Technologies and Expression Analysis (LTEA) Assay for Insulin Like Growth Factor 1 (IGF1) using HepaRG (AID 2283506). The method, boiled down:
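qRT-PCR readout of IGF1 mRNA, normalized to three housekeeping genes, after 48 h chemical exposure of HepaRG cells. Concentrations: 8-point half-log series, top 100 uM, 0.5% DMSO vehicle. Gain or loss fitted against DMSO baseline.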

Read-out in test [10]: Intercellular Adhesion Molecule 1 (ICAM1), ICAM1 (gene 3383)
The test is described as follows: LTEA_HepaRG_ICAM1: Life Technologies and Expression Analysis (LTEA) Assay for Intercellular Adhesion Molecule 1 (ICAM1) using HepaRG (AID 2283507). The method in brief: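 Readout is qRT-PCR mRNA level, normalized to three housekeeping genes and fitted bidirectionally against 0.5% DMSO vehicle. Human HepaRG cultures received compound for 48 h, top concentration 100 uM with half-log dilutions.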

Read-out in test [11]: Insulin-like growth factor-binding protein 1 (IGFBP1), IGFBP1 (gene 3484)
The test is described as follows: LTEA_HepaRG_IGFBP1: Life Technologies and Expression Analysis (LTEA) Assay for Insulin-like growth factor-binding protein 1 (IGFBP1) using HepaRG (AID 2283508). The method in brief: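 Thawed HepaRG cells are plated for 48 h, switched to serum-free induction medium, then dosed in duplicate for another 48 h (100 uM top, half-log steps). Lysates in RLT go to qRT-PCR, and gain or loss of signal is fitted relative to vehicle.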

Read-out in test [12]: Interleukin 6 (IL6), IL6 (gene 3569)
The test is described as follows: LTEA_HepaRG_IL6: Life Technologies and Expression Analysis (LTEA) Assay for Interleukin 6 (IL6) using HepaRG (AID 2283509). The method, boiled down: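 qRT-PCR read-out of IL6 transcript, normalized to three housekeeping genes, after 48 h chemical exposure of HepaRG cells; 8-point half-log series, top 100 uM, 0.5% DMSO vehicle. Bidirectional curve fitting against DMSO baseline.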

Read-out in test [13]: Interleukin 6 Receptor (IL6R), IL6R (gene 3570)
Put plainly: LTEA_HepaRG_IL6R: Life Technologies and Expression Analysis (LTEA) Assay for Interleukin 6 Receptor (IL6R) using HepaRG (AID 2283510). The method, boiled down: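 HepaRG, 48 h exposure, 8-pt half-log series, top 100 uM, 0.5% DMSO vehicle, duplicates. Read-out: TaqMan qRT-PCR of IL6R transcript, housekeeping-gene normalized. Gain or loss fitted relative to DMSO baseline.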

Read-out in test [14]: Potassium channel subfamily K member 1 (KCNK1), KCNK1 (gene 3775)
The test is described as follows: LTEA_HepaRG_KCNK1: Life Technologies and Expression Analysis (LTEA) Assay for Potassium channel subfamily K member 1 (KCNK1) using HepaRG (AID 2283511). The method in brief:
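HepaRG, 48 h exposure, 8-pt half-log series top 100 uM, 0.5% DMSO vehicle, duplicates. Readout: KCNK1 transcript by qRT-PCR (Fluidigm array), housekeeping-normalized; bidirectional curve fit relative to DMSO baseline.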

Read-out in test [15]: Keratin 19 (KRT19), KRT19 (gene 3880)
The test is described as follows: LTEA_HepaRG_KRT19: Life Technologies and Expression Analysis (LTEA) Assay for Keratin 19 (KRT19) using HepaRG (AID 2283512). The method in brief: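 KRT19 transcript levels, measured by Fluidigm qRT-PCR against three housekeeping genes, are fitted for gain or loss of signal relative to DMSO. Human HepaRG cells receive test chemicals (top 100 uM, half-log steps, 0.5% DMSO) for 48 hours.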

Read-out in test [16]: JUN Transcription Factor, JUN (gene 3725)
Put plainly: LTEA_HepaRG_JUN: Life Technologies and Expression Analysis (LTEA) Assay for JUN Transcription Factor using HepaRG (AID 2283513). The method, boiled down:
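HepaRG, 48 h exposure, 8-pt half-log series top 100 uM, 0.5% DMSO, duplicate. JUN mRNA by qRT-PCR (Fluidigm), housekeeping-normalized (ACTB/GAPDH/POLR2A); bidirectional curve fit vs DMSO baseline.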

Read-out in test [17]: Lipase C (LIPC), LIPC (gene 3990)
Put plainly: LTEA_HepaRG_LIPC: Life Technologies and Expression Analysis (LTEA) Assay for Lipase C (LIPC) using HepaRG (AID 2283514). The method, boiled down:
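HepaRG, 48 h exposure, 8-pt half-log series from 100 uM in 0.5% DMSO, duplicates. Readout: LIPC mRNA by Fluidigm qRT-PCR, housekeeping-normalized (ACTB/GAPDH/POLR2A). Gain or loss fitted bidirectionally against DMSO baseline.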

Read-out in test [18]: Lipoprotein lipase (LPL), LPL (gene 4023)
Put plainly: LTEA_HepaRG_LPL: Life Technologies and Expression Analysis (LTEA) Assay for Lipoprotein lipase (LPL) using HepaRG (AID 2283515). The method in brief: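 HepaRG, 48 h exposure, 8-pt half-log dilutions from 100 uM, 0.5% DMSO vehicle, duplicates; qRT-PCR (Fluidigm array) of LPL mRNA vs housekeeping genes; bidirectional curve fit relative to DMSO baseline.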

Read-out in test [19]: MicroRNA 122 (MIR122), gene 406906
Put plainly: LTEA_HepaRG_MIR122: Life Technologies and Expression Analysis (LTEA) Assay for MicroRNA 122 (MIR122) using HepaRG (AID 2283516). Also: the transcript read is the microRNA miR-122. The method in brief:
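qRT-PCR read-out (TaqMan, Fluidigm array), normalized to three housekeeping genes; HepaRG cells dosed 48 h at 8 concentrations up to 100 uM in 0.5% DMSO, duplicate; gain or loss fitted against DMSO baseline.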

Read-out in test [20]: Glutathione S-transferase M3 (GSTM3), GSTM3 (gene 2947)
Put plainly: LTEA_HepaRG_GSTM3: Life Technologies and Expression Analysis (LTEA) Assay for Glutathione S-transferase M3 (GSTM3) using HepaRG (AID 2283501). The method in brief:
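HepaRG, plated 48 h, then serum-free induction medium; test chemical 48 h, duplicate; 100 uM top, half-log x8, 0.5% DMSO. Read-out: GSTM3 mRNA (TaqMan qRT-PCR, Fluidigm array). Bidirectional fit vs DMSO.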

Chain of Hypoxia-inducible factor 1-alpha (Homo sapiens) (Q16665 whole entry, looked up): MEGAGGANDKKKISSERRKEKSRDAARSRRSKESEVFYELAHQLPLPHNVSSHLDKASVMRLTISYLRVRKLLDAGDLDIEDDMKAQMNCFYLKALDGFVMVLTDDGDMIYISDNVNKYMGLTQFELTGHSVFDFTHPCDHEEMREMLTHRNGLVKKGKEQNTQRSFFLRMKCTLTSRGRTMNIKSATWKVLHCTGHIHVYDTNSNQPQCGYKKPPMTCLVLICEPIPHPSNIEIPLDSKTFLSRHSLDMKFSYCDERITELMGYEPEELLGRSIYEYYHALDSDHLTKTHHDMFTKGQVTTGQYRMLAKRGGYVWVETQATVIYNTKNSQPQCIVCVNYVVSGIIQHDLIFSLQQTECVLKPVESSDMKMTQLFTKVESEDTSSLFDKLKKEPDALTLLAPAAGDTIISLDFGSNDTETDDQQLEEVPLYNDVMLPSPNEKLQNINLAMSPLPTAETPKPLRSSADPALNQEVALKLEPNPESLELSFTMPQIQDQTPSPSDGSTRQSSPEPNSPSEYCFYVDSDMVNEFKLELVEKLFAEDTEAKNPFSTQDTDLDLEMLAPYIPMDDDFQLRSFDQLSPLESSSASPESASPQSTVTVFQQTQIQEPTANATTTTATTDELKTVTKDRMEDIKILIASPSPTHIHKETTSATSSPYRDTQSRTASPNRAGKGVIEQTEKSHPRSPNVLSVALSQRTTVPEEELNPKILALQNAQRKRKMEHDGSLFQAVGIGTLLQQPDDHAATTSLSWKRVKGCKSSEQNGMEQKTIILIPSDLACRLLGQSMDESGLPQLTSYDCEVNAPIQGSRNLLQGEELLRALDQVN

On to `CCCC(=O)O`, for which the result in test [1], in [2], in [3], in test [4], in test [5] and in test [6] was inactive. Moreover, the compound was classed as inactive in test [7], in [8], in [9], in test [10], in test [11] and in test [12]. The result in test [13], in test [14], in test [15], in [16], in test [17] and in test [18] was inactive. Also, in [19], the outcome was inactive.
On to `CN(C)CCCN(C)CCCN(C)C`, for which the result in test [1], in [2], in [3], in test [4], in test [5] and in [6] was inactive. The compound was called inactive in test [7], in [8], in [9], in [10], in test [11] and in test [12]. The compound was classed as inactive in test [13], in test [15], in test [16], in test [17], in [18] and in [19].
Regarding `CC(C)COC(=O)CCCCC(=O)OCC(C)C`, the compound was classed as inactive in [1], in test [2], in test [3], in test [20], in test [5] and in [6]. The compound was classed as inactive in test [7], in test [8], in [9], in test [10], in [11] and in [12]. The compound was classed as inactive in test [13], in test [14], in test [15], in test [16], in test [17] and in test [18]. Further, the compound was called inactive in test [19].
Turning to `CCCCCCCCCCCCCCOS(=O)(=O)O`, the result in test [1], in test [2], in test [3], in test [4], in test [5] and in [6] was inactive. In addition, the compound was classed as inactive in test [7], in test [8], in [10], in [11], in test [12] and in test [13]. Moreover, the call in test [15], in test [16], in [17], in test [18] and in [19] was inactive. Moreover, the AC50 in [9] was 24.6 µM (active).
For the compound `CC(COCC(C)OC(=O)c1ccccc1)OC(=O)c1ccccc1` (stereo not given), the result in [1], in [2], in test [3], in test [4], in test [5] and in test [6] was inactive. The compound was classed as inactive in [7], in test [8], in [9], in [10], in test [11] and in test [12]. Besides, the call in test [13], in test [15], in test [16], in test [17], in [18] and in test [19] was inactive.
Take `O=[Si]=O`: the call in test [1], in test [2], in test [3], in test [20], in test [5] and in test [6] was inactive. Further, the compound was classed as inactive in test [7], in test [8], in test [9], in test [10], in test [11] and in test [12]. The compound was classed as inactive in test [13], in test [14], in test [15], in test [16], in test [17] and in [18]. The call in test [19] was inactive.
Regarding `O=C1c2c(O)cccc2Cc2cccc(O)c21`, the result in test [1], in [2], in [3], in test [20], in test [5] and in test [6] was inactive. For the same compound, the call in test [7], in test [8], in test [9], in [10], in test [11] and in [12] was inactive. The outcome in test [13], in test [14], in test [15], in test [16], in test [17] and in test [18] was inactive. Besides, the compound was called inactive in [19].
